# In the library only some 9.3% were active in any assay of this set; here they are far more common.
# VACV mCherry inh – vaccinia inhibition (mCherry reporter); Vaccinia virus mCherry reporter infection, fluorescence; Potency, µM (top dose mostly 36.5 µM), inactives show at the highest dose activity change, negative = inhibition, most hits filed as inhibitors; hit rate 0.63% among 310,000; calls by dose curve; tested in A549 cells; further: potency means the concentration at half of the fitted maximal effect; nearly all actives have a fitted effect of over 35% in size
# Sm TGR inh – blocks Schistosoma mansoni thioredoxin glutathione reductase. Potency, µM (titrated, usually from 114 µM), for inactives: at the top dose activity change, negative = inhibition, actives largely listed as inhibitors. purified TGR, DTNB reduction, TNB absorbance 405 nm. Q962Y6. hit rate 3% among 360,000; further: potency means the concentration at half of the fitted maximal effect; nearly all actives have a fitted effect of over 60% in size
#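 TGR 20 nM + NADPH 100 uM (dispensed conc.), cpd preinc 15 min RT; start with NADPH (500 uM addition) then DTNB (15 mM addition). Kinetic TNB absorbance, 405 nm filter. Four-parameter Hill fit across titration.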
# HCMV antiviral – inhibitors of human cytomegalovirus. HFF cells, HCMV-luciferase reporter, 72 h; active compounds read low. activity change, negative = inhibition, % at 57.5 µM. hit rate 4.5% among 410,000. AID 1259415; in the data active means activity change below about -60%; inconclusive means no clear call, values can overlap the other calls; inactive means above about -39%
#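 Inhibition of viral replication was scored as loss of reporter luminescence in HFFs infected with HCMV-luciferase (MOI 1 PFU/cell) for 72 h; compounds tested at 2 doses, normalized to buffer and Salinomycin controls.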
# HCV inhibitor – HCV inhibition; Huh7.5.1 HCVcc-Cre infection, luciferase reporter, 44 h; Potency, µM (series often up to 41.8 µM), inactives show at the top dose activity change, negative = inhibition, actives largely listed as inhibitors; hit rate 3.4% among 340,000; further: potency means the concentration at half of the fitted maximal effect
#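 1,000 cells/well; 4 h culture; + compound; + HCVcc-Cre (~0.5 moi); 44 h; luciferase substrate, RT 15 min; read 15 sec.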
# VACV Venus inh – vaccinia inhibition (Venus reporter) | hit rate 0.46% among 330,000 | Potency, µM (doses to about 36.5 µM), for the others: at the highest dose activity change, negative = inhibition, actives largely listed as inhibitors | Vaccinia virus Venus reporter expression, fluorescence; calls by dose curve; tested in A549 cells; further: potency means the concentration at half of the fitted maximal effect; nearly all actives have a fitted effect of over 30% in size
# FMDV inh – blocks foot and mouth disease virus. Potency, µM (highest dose often 57.9 µM), for inactives: at the highest dose activity change, negative = inhibition, usual class: inhibitors. hit rate 1.2% among 410,000. FMDV antiviral cell-based qHTS; calls by dose curve; tested in HEK293T cells; further: read-out not given here; potency means the concentration at half of the fitted maximal effect; nearly all actives have a fitted effect of over 45% in size
# The depositor's hits bear a star; i = inactive; ? = inconclusive; / = no result shown; [ ] = dose if it differs, or a comment. Unless noted, the call rests on the fitted dose curve; in most records, active means well fitted curve in the direction sought with a large enough effect; inconclusive means small, poorly fitted or top-dose-only effect, or another doubt; inactive means no such curve, though single readings can be large; an effect the other way counts as inactive or inconclusive. On the % scale 0 is the no-effect control and ±100 the full control effect.
SMILES,VACV mCherry inh,Sm TGR inh,HCMV antiviral,HCV inhibitor,VACV Venus inh,FMDV inh
Cc1ccnc(NC(=O)c2ccc(Cl)c(S(=O)(=O)N3CCCCC3)c2)c1,/,5%,-11,13µM*,/,-13%
O=C(Nc1ccccn1)c1ccc(Cl)c(S(=O)(=O)N2CCc3ccccc32)c1,/,-13%,-93*,?,/,25µM*
O=C(O)c1ccc(N/N=C/C2=C(N3CCOCC3)C(=C\c3ccccc3)/CC2)cc1,?,18µM*,0,29%,20%,-25%
COc1cc2cc(CN(CCc3cccc(C)c3)C(=S)NCCCN3CCOCC3)c(=O)[nH]c2cc1OC,-3%,-4%,-82*,?,?,-11%
O=C(CCSCCC(=O)NCc1cccs1)NCc1cccs1,/,40µM*,-27,1%,-5%,5%
C=CCNC(=S)Nc1ccc(C)cc1[N+](=O)[O-],/,40µM*,-23,8%,/,53%
N#Cc1cccc(NC(=S)Nc2ccccc2)c1,-19%,50µM*,-68*,10%,-7%,10%
CN1C(=O)/C(=C/c2ccc(Cl)s2)C(=O)NC1=S,-15%,7.9µM*,-25,?,18%,?
CCC[n+]1c(/C=C/c2c(OC)cc(OC)cc2OC)ccc2ccccc21,10µM*,/,/,/,106%,/
CN(C)c1cccc(C(=O)OCCNC(=O)c2cccc(S(=O)(=O)N3CCOCC3)c2)c1,/,-4%,-20,10µM*,/,-6%
Clc1ccc(-c2ccc(C=Nc3ccc(N4CCOCC4)cc3)o2)cc1,-11%,1%,-62*,16%,-4%,-7%
COC(=O)c1ccc(NC(=O)CCS(=O)(=O)c2ccc(Br)cc2)cc1,-4%,-27%,?,5%,-12%,-16%
Cc1ccc(NS(=O)(=O)c2cc(Br)cnc2N)c(Cl)c1,/,-1%,-15,8%,/,5%
COc1cc(CNc2ncnc3c2ncn3[C@H]2CN(Cc3ccc(-c4ccccc4)cc3)C[C@@H](CO)O2)cc(OC)c1OC,13µM*,/,-66*,/,?,?
CCOC(=O)c1ccc(NC(=O)c2ccc(NC(=O)c3ccccc3)cc2)cc1,-3%,5%,25,1%,6%,/
COc1cccc(N(C(=O)c2cnccn2)C(C(=O)NC2CCCCC2)c2ccc(Cl)cc2)c1 (stereo not drawn),-24%,-7%,-20,6%,-26%,8%
O=C(CSc1nncn2c1cc1sccc12)Nc1ccccc1C(F)(F)F,-6%,0%,-73*,/,-4%,-11%
CCCCN(CC)C(=O)CSc1nc2c(sc3ccccc32)c(=O)n1CCc1ccccc1,-4%,49%,20,/,-6%,-18%
Cc1ccc(-c2cc(C(F)F)n3ncc(C(=O)N4CCN(c5cccc(C)c5C)CC4)c3n2)cc1,-14%,-32%,88,32µM*,-7%,0%
O=C(NC1CCCCC1)C(c1ccncc1)N(Cc1ccc(F)cc1)C(=O)c1ccccn1 (stereo not drawn),/,-36%,0,0%,/,0%
COc1ccc(N2C(=O)CCC(C(=O)NCc3ccccn3)C2c2ccc(F)cc2)cc1 (stereo not drawn),/,6%,2,15%,/,12%
COC(=O)C[C@@H]1CC[C@@H](NC(C)=O)[C@@H](CO)O1,4%,/,58,/,-17%,-8%
Cc1ccc(C(=O)Nc2ccccc2N2CCCCC2)o1,/,-20%,-61*,?,/,?
CCN(CC)c1nc(C#N)nc(N(CC)CC)n1,-18%,3%,-23,-7%,-10%,?
Cc1ccc(-c2cc(C(=O)N/N=C/c3c(C)nn(-c4ccccc4)c3C)n[nH]2)s1,/,-9%,-92*,8.9µM*,/,?
SMILES,VACV mCherry inh,Sm TGR inh,HCMV antiviral,HCV inhibitor,VACV Venus inh,FMDV inh
Cc1ccc(-n2c(=O)[nH]c3c(oc4ccccc43)c2=O)cc1,/,2%,-26,8%,/,-3%
CCN(CC)S(=O)(=O)c1ccc(C)c(NS(=O)(=O)c2cc(/C=C/C(=O)O)cc(OC)c2OC)c1,-1%,-18%,18,2%,-13%,11%
COc1ccc(C(C)=O)cc1CSc1nnc(C)s1,i,45µM*,5,-1%,-6%,6%
CCc1nc(SCC(=O)N2c3ccccc3Sc3ccccc32)c2ccccc2n1,/,-2%,?,?,/,-2%
Cc1c(NS(=O)(=O)N2CCCCC2)c(=O)n(-c2ccccc2)n1C,/,6%,-5,-17%,/,20%
CS(=O)(=O)c1oc(-c2ccc(F)cc2)nc1S(=O)(=O)c1ccc(Cl)cc1,?,0.71µM*,-96*,/,?,25µM*
O=C1c2ccccc2C(=O)C1c1ccc(O)cc1,-6%,-22%,-61*,?,12%,4%
O=C(O)CCCCCNC(=O)c1ccccc1Br,-9%,85%,17,10%,3%,18%
COc1ccc(CCNC(=O)CSc2cn(Cc3ccccc3)c3ccccc23)cc1OC,-10%,3%,-24,11µM*,-25%,?
COc1ccc(CN2CCN(C(=O)c3ccc(S(=O)(=O)NCc4ccco4)cc3)CC2)cc1F,-3%,-6%,?,?,-28%,?
O=[N+]([O-])c1ccc(C[n+]2cccc3ccccc32)cc1,-18%,1%,-10,8%,-9%,-2%
CCOC(=O)c1c(NC(=O)c2nn(CC)cc2Br)c(C#N)nn1-c1ccccc1,-16%,3%,-21,11µM*,-8%,-22%
Cc1ccc(N=c2c([N+](=O)[O-])nn(-c3ccc4c(c3)OCCO4)n2O)cc1F,-15%,-36%,-85*,?,-17%,?
Clc1nccc2c1ccc1ccccc12,-14%,/,/,/,-8%,/
COCc1nc(-c2ccc(-c3ccc(OC)cc3)nc2OC)no1,i,6%,29,?,-18%,37%
O=C1/C(=C/C=C/c2ccccc2)Oc2c1ccc(O)c2CN1CCN(CCO)CC1,/,40µM*,0,27%,/,-24%
Cc1nc(SCC(=O)c2cc(C)n(C3CC3)c2C)c2ccccc2n1,-10%,/,?,/,?,10µM*
CC(C)Oc1cccc(C(=O)C2CCCN(Cc3cccn3-c3cccnc3)C2)c1 (stereo not drawn),/,?,4,11µM*,/,-21%
CC(C)c1ccc(/C=N/NC(=O)C(=O)NCCCN2CCOCC2)cc1,i,8%,-62*,?,-19%,-18%
CCOc1cc(NC(=O)c2ccccn2)c(OCC)cc1NC(=O)c1ccc(Cl)cc1,/,-24%,-7,-13%,/,-23%
O=C(COC(=O)c1ccc(Cl)cc1)NC(=O)NC1CCCC1,i,-9%,-29,9%,2%,-8%
O=C(NC1CCCc2ccccc21)c1cccc(S(=O)(=O)N2CCN(c3ccccc3)CC2)c1 (stereo not drawn),/,0%,/,?,/,-26%
O=C(CSc1ccccn1)Nc1ccc(NC(=O)CSc2ccccn2)cc1,/,/,?,0%,/,-13%
COc1ccc(CCNC(=S)NC(=O)c2ccccc2)cc1OC,/,50µM*,-7,-18%,/,-27%
